Data published in PubChem BioAssay AID720722 (Molecular Libraries Program, Specialized Chemistry Center, …, 2013).
Activity calls are given as the source filed them. The limit is not given here; nearly all actives have IC50 up to about 12 µM.

assay: blockers of mitochondrial swelling – biochemical, absorbance, isolated mitochondria, dry powder samples, dose response (AID 720722)

IC50, active:
CN(C)CCCN1c2ccccc2Sc2ccc(Cl)cc21 2.5 µM
N=c1sccn1CC(=O)Nc1cccc(Oc2ccccc2)c1 2.92 µM
Cc1ccc2nc(N(CCN(C)C)C(=O)/C=C/c3cccs3)sc2c1 3.33 µM
CN1CCC[C@@H]1CCO[C@](C)(c1ccccc1)c1ccc(Cl)cc1 4.43 µM
C=CCNCCOc1ccc(C(C)(C)c2ccccc2)cc1 12.4 µM
CC(C)(C)c1ccccc1OCCCCCNCCO 3.67 µM
COC(=O)c1c(NC(=O)C2CCCCC2)sc2c1CC(C)(C)NC2(C)C 3.64 µM
COc1ccc(-n2cc(CNC3CCN(C)CC3)c(-c3cccc(F)c3)n2)cc1 2.03 µM
